The values that follow come from PubChem BioAssay (EPA / NIEHS).

Results filed as inconclusive are left out. The source made the active and inactive calls. How the source made its calls, unless noted: active means hit-call score of the fitted dose curve at least 0.9, where 1 is the maximum; inconclusive means response in the unintended direction; inactive means score below 0.9.

Sequence of X-box-binding protein 1 (Homo sapiens) (P17861 whole entry, looked up): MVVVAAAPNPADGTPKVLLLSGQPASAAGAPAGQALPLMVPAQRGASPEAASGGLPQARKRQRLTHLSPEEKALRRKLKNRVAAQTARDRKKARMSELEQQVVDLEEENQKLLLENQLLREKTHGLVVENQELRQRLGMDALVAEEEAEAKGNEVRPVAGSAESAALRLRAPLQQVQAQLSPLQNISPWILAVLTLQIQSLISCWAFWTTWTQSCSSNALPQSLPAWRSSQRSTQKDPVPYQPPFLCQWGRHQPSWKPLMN
Sequence of Estrogen receptor (Homo sapiens) (P03372 whole entry, looked up, the tested form may be a part): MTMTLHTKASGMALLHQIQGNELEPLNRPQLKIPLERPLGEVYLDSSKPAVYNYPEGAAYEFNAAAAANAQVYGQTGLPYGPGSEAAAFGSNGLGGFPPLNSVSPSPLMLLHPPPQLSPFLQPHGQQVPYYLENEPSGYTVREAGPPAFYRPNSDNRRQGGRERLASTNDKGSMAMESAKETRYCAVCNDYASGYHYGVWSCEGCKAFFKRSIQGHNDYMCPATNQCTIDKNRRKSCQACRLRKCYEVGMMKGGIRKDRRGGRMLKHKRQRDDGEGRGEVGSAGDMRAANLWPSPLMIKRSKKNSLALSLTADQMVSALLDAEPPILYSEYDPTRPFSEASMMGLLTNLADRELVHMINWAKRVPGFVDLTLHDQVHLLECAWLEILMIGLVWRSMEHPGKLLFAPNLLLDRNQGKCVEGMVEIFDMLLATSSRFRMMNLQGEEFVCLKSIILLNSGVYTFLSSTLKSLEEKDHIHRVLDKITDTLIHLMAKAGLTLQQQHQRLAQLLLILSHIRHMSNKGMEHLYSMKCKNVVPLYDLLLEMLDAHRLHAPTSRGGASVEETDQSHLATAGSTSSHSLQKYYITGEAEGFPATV

For one test, the target named is Nuclear receptor subfamily 1 group I member 3 (Homo sapiens) (UniProt Q14994). Description: ATG_CAR_TRANS: Attagene TRANS-FACTORIAL HepG2 Assay for human Constitutive Androstane Receptor (CAR) (AID 2282969).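 Further: activators raise reporter mRNA above DMSO so AC50 marks induction.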 Particulars: HepG2 Attagene TRANS-FACTORIAL CAR reporter. A digest of the protocol: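 Transiently transfected HepG2, multiplex TRANS reporters (CAR-Gal4 chimera driving GAL4-UAS reporter). 24 h dosing. Readout: reporter transcript by RT-PCR + capillary electrophoresis, fluorescence intensity; positive direction vs DMSO.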
Sequence of Nuclear receptor subfamily 1 group I member 3 (Homo sapiens) (Q14994 whole entry, looked up, the tested form may be a part): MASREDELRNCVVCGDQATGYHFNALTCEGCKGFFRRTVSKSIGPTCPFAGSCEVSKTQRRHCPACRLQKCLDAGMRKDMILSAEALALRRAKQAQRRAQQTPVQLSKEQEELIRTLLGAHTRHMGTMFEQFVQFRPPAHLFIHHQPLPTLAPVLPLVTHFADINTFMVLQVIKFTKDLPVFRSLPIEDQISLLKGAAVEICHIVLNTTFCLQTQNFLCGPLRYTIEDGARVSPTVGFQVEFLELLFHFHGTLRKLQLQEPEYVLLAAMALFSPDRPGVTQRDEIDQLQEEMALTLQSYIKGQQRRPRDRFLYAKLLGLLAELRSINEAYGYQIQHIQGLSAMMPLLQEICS
For `CC1(C)[C@@H]2CC[C@@]1(C)C(=O)C2`, the result was inactive.

For the compound `COC(=O)c1ccc(C(=O)OC)c(C(=O)OC)c1`, the compound was called inactive.

`C=CC(=O)OCCCCCCOC(=O)C=C`: the compound was classed as inactive.

`C=CCCCCCCCCC=O`: the compound was classed as inactive.

As for `CC1=CC(C)C(C=O)CC1` (stereo unspecified), the call was inactive.

For the compound `COc1cc(C)ccc1O`, the result was inactive.

`CC(C)c1ccc2ncccc2c1`: the compound was classed as inactive.

On to `CCCCCC1=CCCC1=O`, for which the result was inactive.

The next test has as its target Estrogen receptor (Homo sapiens) (UniProt P03372). Briefly: ATG_ERa_TRANS: Attagene TRANS-FACTORIAL HepG2 Assay for human Estrogen Receptor alpha (ERa) (AID 2282970). The note with it: HepG2 Attagene TRANS ERa GAL4 reporter, mRNA. A digest of the protocol: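 Liver-derived HepG2 cells expressing chimeric nuclear receptor-Gal4 proteins from transient transfection were exposed for 24 hours. Gain of reporter mRNA signal versus DMSO, read by capillary electrophoresis of FAM-labelled PCR products, was recorded.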
In the case of `CC1(C)[C@@H]2CC[C@@]1(C)C(=O)C2`, the compound was called inactive.

With `COC(=O)c1ccc(C(=O)OC)c(C(=O)OC)c1`, the result was inactive.

Consider `C=CC(=O)OCCCCCCOC(=O)C=C`, for which the compound was called inactive.

On to `C=CCCCCCCCCC=O`, for which the call was inactive.

For `CC1=CC(C)C(C=O)CC1` (stereo unspecified), the result was inactive.

Turning to `COc1cc(C)ccc1O`, the outcome was inactive.

Turning to `CC(C)c1ccc2ncccc2c1`, the outcome was inactive.

For the compound `CCCCCC1=CCCC1=O`, the compound was called inactive.

Another test deals with Steroid hormone receptor ERR1 (Homo sapiens) (UniProt P11474). Description: ATG_ERRa_TRANS: Attagene TRANS-FACTORIAL HepG2 Assay for human Estrogen-Related Receptor alpha (ERRa) (AID 2282971). Particulars: HepG2 Attagene TRANS reporter, ERRa transactivation. The procedure, abridged: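 Reporter transcript induction was quantified by RT-PCR and capillary electrophoresis of FAM-labelled, HpaI-cut products after 24 h treatment of HepG2 cells carrying transiently transfected GAL4-UAS reporter units and an exogenous ERRa-Gal4 fusion; activity scored as increase over DMSO.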
Sequence of Steroid hormone receptor ERR1 (Homo sapiens) (P11474 whole entry, looked up, the tested form may be a part): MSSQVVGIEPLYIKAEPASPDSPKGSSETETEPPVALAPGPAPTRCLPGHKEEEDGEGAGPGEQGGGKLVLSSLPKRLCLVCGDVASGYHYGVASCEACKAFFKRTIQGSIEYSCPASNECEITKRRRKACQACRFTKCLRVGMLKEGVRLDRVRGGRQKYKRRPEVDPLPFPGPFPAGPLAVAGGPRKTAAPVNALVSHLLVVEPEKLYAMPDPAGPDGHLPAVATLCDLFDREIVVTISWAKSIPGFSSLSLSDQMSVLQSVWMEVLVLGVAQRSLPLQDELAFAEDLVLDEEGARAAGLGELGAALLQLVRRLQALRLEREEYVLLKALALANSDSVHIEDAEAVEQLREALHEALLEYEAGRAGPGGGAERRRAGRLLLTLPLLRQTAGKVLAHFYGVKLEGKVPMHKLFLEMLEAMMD
As to `O=S(=O)(O)c1ccc(Nc2nc(Nc3ccc(C=Cc4ccc(Nc5nc(Nc6ccc(S(=O)(=O)O)cc6)nc(N(CCO)CCO)n5)cc4S(=O)(=O)O)c(S(=O)(=O)O)c3)nc(N(CCO)CCO)n2)cc1`, the compound was called inactive.

Take `NC(=O)Nc1ccccc1`: the call was inactive.

On to `CC1(C)[C@@H]2CC[C@@]1(C)C(=O)C2`, for which the compound was classed as inactive.

Consider `CC1=CP(=O)(c2ccccc2)CC1` (stereo unspecified), for which the compound was called inactive.

Turning to `Cn1ccnc1`, the call was inactive.

On to `COC(=O)c1ccc(C(=O)OC)c(C(=O)OC)c1`, for which the outcome was inactive.

Regarding `C=CC(=O)OCCCCCCOC(=O)C=C`, the compound was classed as inactive.

On to `C=CCCCCCCCCC=O`, for which the compound was called inactive.

As to `CC1=CC(C)C(C=O)CC1` (stereo unspecified), the call was inactive.

For the compound `CC(C)c1ccc2ncccc2c1`, the compound was classed as inactive.

For another test, the target named is X-box-binding protein 1 (Homo sapiens) (UniProt P17861). Briefly: ATG_Xbp1_CIS: Attagene CIS-FACTORIAL HepG2 Assay for human X-box Binding Protein 1 (XBP1) (AID 2282972; active means hit-call score of the fitted dose curve at least 0.9, where 1 is the maximum; inactive means score below 0.9). Particulars: HepG2 XBP1 cis-element reporter, Attagene multiplex; actives raise or lower the signal. The procedure, abridged:
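Reporter transcripts were quantified by RT-PCR with fluorescent primer extension and capillary electrophoresis after 24 h chemical exposure. Cells: transiently transfected HepG2 carrying cis-regulated reporter constructs; data fitted bidirectionally relative to DMSO.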
`Cc1c(C(=O)c2c[nH]n(C)c2=O)ccc(S(C)(=O)=O)c1C1=NOCC1`: the result was inactive.

In the case of `CC(=O)OC(C)c1ccccc1` (stereo unspecified), the result was inactive.

Take `O=S(=O)(O)c1ccc(Nc2nc(Nc3ccc(C=Cc4ccc(Nc5nc(Nc6ccc(S(=O)(=O)O)cc6)nc(N(CCO)CCO)n5)cc4S(=O)(=O)O)c(S(=O)(=O)O)c3)nc(N(CCO)CCO)n2)cc1`: the compound was called inactive.

Regarding `Clc1cccnc1`, the call was inactive.

Take `Nc1cccc(N)n1`: the compound was called inactive.

Consider `CC(C)=NNC(N)=S`, for which the call was inactive.

Consider `C/C=C/C=C/CCCCCCCO`, for which the compound was called inactive.

For `NC(=O)Nc1ccccc1`, the call was inactive.

Take `CC12CCC(CC1)C(C)(C)O2`: the call was inactive.

On to `CC1(C)CC(O)CC(C)(C)N1[O]`, for which the compound was called inactive.

Take `Cc1cc(=O)[nH]c(=O)[nH]1`: the compound was classed as inactive.

As to `CC(C)(CO)C(O)C(=O)NCCCO` (stereo unspecified), the compound was classed as inactive.

With `CC1(C)[C@@H]2CC[C@@]1(C)C(=O)C2`, the compound was classed as inactive.

On to `N#CC1(N)CCCCC1`, for which the compound was classed as inactive.

In the case of `CC(=O)c1ccc(S(=O)(=O)NC(=O)NC2CCCCC2)cc1`, the compound was called inactive.

For `CC1=CP(=O)(c2ccccc2)CC1` (stereo unspecified), the compound was classed as inactive.

As for `CCOB(OCC)OCC`, the result was inactive.

On to `CCCCCC(=O)OCC`, for which the compound was classed as inactive.

On to `Nc1ncnc2nc[nH]c12`, for which the compound was classed as inactive.

Regarding `O=C(O)c1ccc2c(c1)C(=O)OC2=O`, the compound was called inactive.

With `Cn1ccnc1`, the outcome was inactive.

Regarding `CC(CC(C)C)=NO`, the outcome was inactive.

Consider `COC(=O)c1ccc(C(=O)OC)c(C(=O)OC)c1`, for which the outcome was inactive.

By AC50 is commonly meant the concentration at which the activity in the assay is half-maximal. For `C=CC(=O)OCCCCCCOC(=O)C=C`, the AC50 was 26.6 µM (active).

Take `C=CCCCCCCCCC=O`: the outcome was inactive.

As for `CCCCOC(=O)C(C)CC` (stereo unspecified), the outcome was inactive.

For `CC(C)(C)N`, the result was inactive.

With `CCC(C)N` (stereo unspecified), the result was inactive.

As for `CC1=CC(C)C(C=O)CC1` (stereo unspecified), the result was inactive.

Take `CC(C)C(=O)OCCOc1ccccc1`: the outcome was inactive.

Consider `CC(C)c1ccc2ncccc2c1`, for which the compound was called inactive.

System in the next test: not listed separately
Description: ATG_M_19_TRANS: Attagene TRANS-FACTORIAL HepG2 Assay for M19 Transcription Factor (Internal Marker) (AID 2282974). Particulars: HepG2 Attagene TRANS-FACTORIAL M19 internal marker reporter. The procedure, abridged: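 Background-control readout: after 24 h chemical exposure of transfected HepG2 carrying GAL4-driven reporter units, RNA was reverse-transcribed, amplified, fluorescently labeled and sized by capillary electrophoresis; gain-of-signal fit against DMSO.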
Regarding `Cc1c(C(=O)c2c[nH]n(C)c2=O)ccc(S(C)(=O)=O)c1C1=NOCC1`, the call was inactive.

On to `Clc1cccnc1`, for which the outcome was inactive.

As to `Nc1cccc(N)n1`, the outcome was inactive.

Regarding `C/C=C/C=C/CCCCCCCO`, the compound was classed as inactive.

Consider `[Cl][Sc]([Cl])[Cl]`, for which the call was inactive.

As to `NC(=O)Nc1ccccc1`, the call was inactive.

Turning to `CC1(C)[C@@H]2CC[C@@]1(C)C(=O)C2`, the result was inactive.

On to `N#CC1(N)CCCCC1`, for which the compound was called inactive.

On to `CC(=O)c1ccc(S(=O)(=O)NC(=O)NC2CCCCC2)cc1`, for which the compound was called inactive.

On to `CC1=CP(=O)(c2ccccc2)CC1` (stereo unspecified), for which the compound was called inactive.

`CCOB(OCC)OCC`: the compound was called inactive.

On to `CCCCCC(=O)OCC`, for which the call was inactive.

For `Nc1ncnc2nc[nH]c12`, the compound was classed as inactive.

For `O=C(O)c1ccc2c(c1)C(=O)OC2=O`, the compound was called inactive.

With `Cn1ccnc1`, the compound was classed as inactive.

`COC(=O)c1ccc(C(=O)OC)c(C(=O)OC)c1`: the outcome was inactive.

Regarding `C=CC(=O)OCCCCCCOC(=O)C=C`, the outcome was inactive.

Turning to `CC(C)(C)N`, the call was inactive.

On to `C[Si]1(C)O[Si](C)(C)O[Si](C)(C)O[Si](C)(C)O[Si](C)(C)O1`, for which the result was inactive.

As to `CC(C)C(=O)OCCOc1ccccc1`, the outcome was inactive.

Regarding `CCCCOCCOC(=O)COc1ccc(Cl)cc1Cl`, the compound was classed as inactive.

System in a further test: not listed separately
Description: ATG_GAL4_TRANS: Attagene TRANS-FACTORIAL HepG2 Assay for GAL4 (Internal Marker) (AID 2282976). The note with it: HepG2 Attagene TRANS GAL4 internal marker reporter. A digest of the protocol: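 First, HepG2 cells were transfected with reporter units under GAL4-UAS control. Next, they were treated with chemical for 24 h. Finally, RNA was reverse-transcribed, PCR-amplified, FAM-labelled and resolved by capillary electrophoresis, with induction scored against DMSO.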
Take `CC(=O)OC(C)c1ccccc1` (stereo unspecified): the outcome was inactive.

As for `O=S(=O)(O)c1ccc(Nc2nc(Nc3ccc(C=Cc4ccc(Nc5nc(Nc6ccc(S(=O)(=O)O)cc6)nc(N(CCO)CCO)n5)cc4S(=O)(=O)O)c(S(=O)(=O)O)c3)nc(N(CCO)CCO)n2)cc1`, the call was inactive.

As to `Clc1cccnc1`, the result was inactive.

On to `Nc1cccc(N)n1`, for which the outcome was inactive.

With `CC(C)=NNC(N)=S`, the result was inactive.

In the case of `[Cl][Sc]([Cl])[Cl]`, the compound was classed as inactive.

Take `CC1(C)CC(O)CC(C)(C)N1[O]`: the call was inactive.

On to `CCOC(=O)OC(=O)OCC`, for which the result was inactive.

In the case of `Nc1ncnc2nc[nH]c12`, the result was inactive.

With `C=CCCCCCCCCC=O`, the compound was called inactive.

`CC(C)(C)N`: the result was inactive.

In the case of `C[Si]1(C)O[Si](C)(C)O[Si](C)(C)O[Si](C)(C)O[Si](C)(C)O1`, the compound was classed as inactive.

Turning to `CC(C)c1ccc2ncccc2c1`, the compound was classed as inactive.
